# The supplement of paper PMC4466140
# B1: unnamed (peptide)
# chain: RRARRQMGIPTISQV
# B2: unnamed (peptide)
# chain: NPNRRAPRRPLSTQH
# Tests used:
# Assay in all cases: SPOT peptide array binding signal intensity (averaged, normalized) (arbitrary units (background-subtracted, floor 0; scale differs between SH3 domains)); higher = stronger binding of the SH3 domain to the peptide
# AgAbp1 = target: AgAbp1
# Method in brief: (§1)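 Detection of bound protein relied on anti-GST antibody, an HRP anti-mouse secondary and luminol, with imaging and quantification in Genespotter. The bound protein was GST-fused SH3 domains from four yeast species, incubated at 10 μg/ml overnight at 4°C in TBS-based blocking buffer on cellulose membranes carrying synthetic 15-mer peptides with cysteines replaced by serines. Binding signal is normalized, background-subtracted spot intensity averaged over replicates, in arbitrary units that differ between domains.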
# AgBbc1 = target: AgBbc1
# Method in brief: as §1
# AgBem1-D1 = target: AgBem1-D1
# Method in brief: as §1
# AgBzz1-D1 = target: AgBzz1-D1
# Method in brief: as §1
# AgBzz1-D2 = target: AgBzz1-D2
# Method in brief: as §1
# AgCyk3 = target: AgCyk3
# Method in brief: as §1
# AgFus1 = target: AgFus1
# Method in brief: as §1
# AgHof1 = target: AgHof1
# Method in brief: as §1
# AgHse1 = target: AgHse1
# Method in brief: as §1
# AgLsb1 = target: AgLsb1
# Method in brief: as §1
# AgLsb4 = target: AgLsb4
# Method in brief: as §1
# AgMyo5 = target: AgMyo5
# Method in brief: as §1
# AgNbp2 = target: AgNbp2
# Method in brief: as §1
# AgRvs167 = target: AgRvs167
# Method in brief: as §1
# AgSho1 = target: AgSho1
# Method in brief: as §1
# AgSla1-D1-D2 = target: AgSla1-D1-D2
# Method in brief: as §1
# AgSla1-D3 = target: AgSla1-D3
# Method in brief: as §1
# CaAbp1-D1 = target: CaAbp1-D1
# Method in brief: as §1
# CaAbp1-D2 = target: CaAbp1-D2
# Method in brief: as §1
# CaBbc1 = target: CaBbc1
# Method in brief: as §1
# CaBem1-D1 = target: CaBem1-D1
# Method in brief: as §1
# CaBzz1-D1 = target: CaBzz1-D1
# Method in brief: as §1
# CaBzz1-D2 = target: CaBzz1-D2
# Method in brief: as §1
# CaCyk3 = target: CaCyk3
# Method in brief: as §1
# CaFus1 = target: CaFus1
# Method in brief: as §1
# CaHof1 = target: CaHof1
# Method in brief: as §1
# CaHse1 = target: CaHse1
# Method in brief: as §1
# CaLsb1 = target: CaLsb1
# Method in brief: as §1
# CaLsb4 = target: CaLsb4
# Method in brief: as §1
# CaMyo5 = target: CaMyo5
# Method in brief: as §1
# CaNbp2 = target: CaNbp2
# Method in brief: as §1
# CaRvs167 = target: CaRvs167
# Method in brief: as §1
# CaRvs167-3 = target: CaRvs167-3
# Method in brief: as §1
# CaSho1 = target: CaSho1
# Method in brief: as §1
# CaSla1-D1-D2 = target: CaSla1-D1-D2
# Method in brief: as §1
# CaSla1-D3 = target: CaSla1-D3
# Method in brief: as §1
# ScAbp1 = target: ScAbp1
# Method in brief: as §1
# ScBbc1 = target: ScBbc1
# Method in brief: as §1
# ScBem1-D1 = target: ScBem1-D1
# Method in brief: as §1
# ScBzz1-D1 = target: ScBzz1-D1
# Method in brief: as §1
# ScBzz1-D2 = target: ScBzz1-D2
# Method in brief: as §1
# ScCyk3 = target: ScCyk3
# Method in brief: as §1
# ScFus1 = target: ScFus1
# Method in brief: as §1
# ScHof1 = target: ScHof1
# Method in brief: as §1
# ScHse1 = target: ScHse1
# Method in brief: as §1
# ScLsb1 = target: ScLsb1
# Method in brief: as §1
# ScLsb2 = target: ScLsb2
# Method in brief: as §1
# ScLsb3 = target: ScLsb3
# Method in brief: as §1
# ScLsb4 = target: ScLsb4
# Method in brief: as §1
# ScMyo3 = target: ScMyo3
# Method in brief: as §1
# ScMyo5 = target: ScMyo5
# Method in brief: as §1
# ScNbp2 = target: ScNbp2
# Method in brief: as §1
# ScPex13 = target: ScPex13
# Method in brief: as §1
# ScRvs167 = target: ScRvs167
# Method in brief: as §1
# ScSho1 = target: ScSho1
# Method in brief: as §1
# ScSla1-D1-D2 = target: ScSla1-D1-D2
# Method in brief: as §1
# ScSla1-D3 = target: ScSla1-D3
# Method in brief: as §1
# SpAbp1-D1 = target: SpAbp1-D1
# Method in brief: as §1
# SpBbc1 = target: SpBbc1
# Method in brief: as §1
# SpBzz1-D1 = target: SpBzz1-D1
# Method in brief: as §1
# SpBzz1-D2 = target: SpBzz1-D2
# Method in brief: as §1
# SpCyk3 = target: SpCyk3
# Method in brief: as §1
# SpHof1 = target: SpHof1
# Method in brief: as §1
# SpHof1-2 = target: SpHof1-2
# Method in brief: as §1
# SpHof1-3 = target: SpHof1-3
# Method in brief: as §1
# SpHse1 = target: SpHse1
# Method in brief: as §1
# SpLsb1 = target: SpLsb1
# Method in brief: as §1
# SpLsb4 = target: SpLsb4
# Method in brief: as §1
# SpMyo1 = target: SpMyo1
# Method in brief: as §1
# SpNbp2 = target: SpNbp2
# Method in brief: as §1
# SpPex13 = target: SpPex13
# Method in brief: as §1
# SpRvs167 = target: SpRvs167
# Method in brief: as §1
# SpSla1-D1-D2 = target: SpSla1-D1-D2
# Method in brief: as §1
# SpSla1-D3 = target: SpSla1-D3
# Method in brief: as §1
binder,measurement,setting,value
B1,SPOT peptide array binding signal intensity,AgAbp1,125
same,SPOT peptide array binding signal intensity,AgBbc1,71.8
same,SPOT peptide array binding signal intensity,AgBem1-D1,252
same,SPOT peptide array binding signal intensity,AgBzz1-D1,41
same,SPOT peptide array binding signal intensity,AgBzz1-D2,35
same,SPOT peptide array binding signal intensity,AgCyk3,5
same,SPOT peptide array binding signal intensity,AgFus1,716
same,SPOT peptide array binding signal intensity,AgHof1,83.8
same,SPOT peptide array binding signal intensity,AgHse1,854
same,SPOT peptide array binding signal intensity,AgLsb1,9.75
same,SPOT peptide array binding signal intensity,AgLsb4,138
same,SPOT peptide array binding signal intensity,AgMyo5,5
same,SPOT peptide array binding signal intensity,AgNbp2,724
same,SPOT peptide array binding signal intensity,AgRvs167,10.7
same,SPOT peptide array binding signal intensity,AgSho1,287
same,SPOT peptide array binding signal intensity,AgSla1-D1-D2,99.5
same,SPOT peptide array binding signal intensity,AgSla1-D3,14.5
same,SPOT peptide array binding signal intensity,CaAbp1-D1,514
same,SPOT peptide array binding signal intensity,CaAbp1-D2,941
same,SPOT peptide array binding signal intensity,CaBbc1,197
same,SPOT peptide array binding signal intensity,CaBem1-D1,299
same,SPOT peptide array binding signal intensity,CaBzz1-D1,98.5
same,SPOT peptide array binding signal intensity,CaBzz1-D2,115
same,SPOT peptide array binding signal intensity,CaCyk3,25.5
same,SPOT peptide array binding signal intensity,CaFus1,657
same,SPOT peptide array binding signal intensity,CaHof1,≤ 0
same,SPOT peptide array binding signal intensity,CaHse1,278
same,SPOT peptide array binding signal intensity,CaLsb1,2.25
same,SPOT peptide array binding signal intensity,CaLsb4,806
same,SPOT peptide array binding signal intensity,CaMyo5,12.5
same,SPOT peptide array binding signal intensity,CaNbp2,1560
same,SPOT peptide array binding signal intensity,CaRvs167,58
same,SPOT peptide array binding signal intensity,CaRvs167-3,89.8
same,SPOT peptide array binding signal intensity,CaSho1,758
same,SPOT peptide array binding signal intensity,CaSla1-D1-D2,385
same,SPOT peptide array binding signal intensity,CaSla1-D3,104
same,SPOT peptide array binding signal intensity,ScAbp1,152
same,SPOT peptide array binding signal intensity,ScBbc1,35.5
same,SPOT peptide array binding signal intensity,ScBem1-D1,100
same,SPOT peptide array binding signal intensity,ScBzz1-D1,11.5
same,SPOT peptide array binding signal intensity,ScBzz1-D2,54.5
same,SPOT peptide array binding signal intensity,ScCyk3,53.5
same,SPOT peptide array binding signal intensity,ScFus1,671
same,SPOT peptide array binding signal intensity,ScHof1,0.5
same,SPOT peptide array binding signal intensity,ScHse1,2110
same,SPOT peptide array binding signal intensity,ScLsb1,72.5
same,SPOT peptide array binding signal intensity,ScLsb2,2
same,SPOT peptide array binding signal intensity,ScLsb3,639
same,SPOT peptide array binding signal intensity,ScLsb4,121
same,SPOT peptide array binding signal intensity,ScMyo3,2.25
same,SPOT peptide array binding signal intensity,ScMyo5,1.5
same,SPOT peptide array binding signal intensity,ScNbp2,1060
same,SPOT peptide array binding signal intensity,ScPex13,96.9
same,SPOT peptide array binding signal intensity,ScRvs167,95
same,SPOT peptide array binding signal intensity,ScSho1,978
same,SPOT peptide array binding signal intensity,ScSla1-D1-D2,484
same,SPOT peptide array binding signal intensity,ScSla1-D3,308
same,SPOT peptide array binding signal intensity,SpAbp1-D1,416
same,SPOT peptide array binding signal intensity,SpBbc1,12.2
same,SPOT peptide array binding signal intensity,SpBzz1-D1,143
same,SPOT peptide array binding signal intensity,SpBzz1-D2,4.25
same,SPOT peptide array binding signal intensity,SpCyk3,3.5
same,SPOT peptide array binding signal intensity,SpHof1,188
same,SPOT peptide array binding signal intensity,SpHof1-2,71
same,SPOT peptide array binding signal intensity,SpHof1-3,435
same,SPOT peptide array binding signal intensity,SpHse1,1100
same,SPOT peptide array binding signal intensity,SpLsb1,7.5
same,SPOT peptide array binding signal intensity,SpLsb4,642
same,SPOT peptide array binding signal intensity,SpMyo1,13.5
same,SPOT peptide array binding signal intensity,SpNbp2,1480
same,SPOT peptide array binding signal intensity,SpPex13,86
same,SPOT peptide array binding signal intensity,SpRvs167,50.2
same,SPOT peptide array binding signal intensity,SpSla1-D1-D2,24.2
same,SPOT peptide array binding signal intensity,SpSla1-D3,131
B2,SPOT peptide array binding signal intensity,SpBzz1-D2,32.2
same,SPOT peptide array binding signal intensity,SpCyk3,1
same,SPOT peptide array binding signal intensity,SpHof1,342
same,SPOT peptide array binding signal intensity,SpHof1-2,8.5
same,SPOT peptide array binding signal intensity,SpHof1-3,166
same,SPOT peptide array binding signal intensity,SpHse1,1390
same,SPOT peptide array binding signal intensity,SpLsb1,11
same,SPOT peptide array binding signal intensity,SpLsb4,906
same,SPOT peptide array binding signal intensity,SpMyo1,84.5
same,SPOT peptide array binding signal intensity,SpNbp2,498
same,SPOT peptide array binding signal intensity,SpPex13,48.5
same,SPOT peptide array binding signal intensity,SpRvs167,17
same,SPOT peptide array binding signal intensity,SpSla1-D1-D2,1
same,SPOT peptide array binding signal intensity,SpSla1-D3,32
